According to PubChem BioAssay AID1159580 (chemical genetic matrix, 2015):
Values joined by “and” are separate entries in the source; they are usually repeats but may differ in a detail not shown here. Equal entries are not always repeated. In all, about 5,500 compounds went through this assay and about 2,000 (36%) were called active. Another 18% or so got no clear call; they are omitted. Cut-off read from the data, not from the text of the source: active = normalized growth mostly below about 0.91 (no sharp cut-off); inconclusive = no clear call, values can overlap the other calls; inactive = mostly above about 0.92. This is one part of the list.

Assay: chemical genetic growth profiling, strain panel (AID 1159580);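 note: tested at 20 µM; growth read once vehicle control cultures reached saturation at 30 °C; 1 = growth at the plate median or of vehicle wells; lower values mean less growth of the strain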
Settings: S. cerevisiae deletion strains, growth OD

Measured: normalized growth

ClC1C(Cl)C(Cl)C(Cl)C(Cl)C1Cl (stereo unspecified)
inactive: locus YAL013W, strain DEP1, stronger effect = lower value 0.981 | locus YAL021C, strain ccr4, stronger effect = lower value 0.997 | locus YAL026C, strain drs2, stronger effect = lower value 0.988 | locus YAL030W, strain snc1, stronger effect = lower value 0.98 | locus YBL061C, strain skt5, stronger effect = lower value 0.965 | locus YBR021W, strain FUR4, stronger effect = lower value 0.985 | locus YBR023C, strain chs3, stronger effect = lower value 0.965 | locus YBR171W, strain sec66, stronger effect = lower value 0.956 | locus YBR229C, strain ROT2, stronger effect = lower value 0.962 | locus YBR231C, strain swc5, stronger effect = lower value 0.913 | locus YBR279W, strain paf1, stronger effect = lower value 0.971 | locus YCL011C, strain gbp2, stronger effect = lower value 0.931 | locus YCL069W, strain vba3, stronger effect = lower value 0.986 | locus YCR088W, strain abp1, stronger effect = lower value 0.965 | locus YDL005C, strain med2, stronger effect = lower value 1.01 | locus YDL035C, strain GPR1, stronger effect = lower value 0.976 | locus YDL040C, strain nat1, stronger effect = lower value 0.986 | locus YDL074C, strain BRE1, stronger effect = lower value 0.939 | locus YDL101C, strain DUN1, stronger effect = lower value 0.964 | locus YDL134C, strain PPH21, stronger effect = lower value 0.963 | locus YDL185W, strain tfp1, stronger effect = lower value 0.926 | locus YDL192W, strain arf1, stronger effect = lower value 0.942 | locus YDR001C, strain nth1, stronger effect = lower value 0.964 | locus YDR069C, strain doa4, stronger effect = lower value 0.989 | locus YDR101C, strain arx1, stronger effect = lower value 0.956 | locus YDR150W, strain NUM1, stronger effect = lower value 0.942 | locus YDR162C, strain NBP2, stronger effect = lower value 0.969 | locus YDR195W, strain ref2 1.07 | locus YDR297W, strain sur2, stronger effect = lower value 0.97 | locus YDR318W, strain mcm21, stronger effect = lower value 0.926 | locus YDR334W, strain swr1, stronger effect = lower value 0.976 | locus YDR335W, strain msn5, stronger effect = lower value 1 | locus YDR388W, stronger effect = lower value 0.935 | locus YDR502C, strain sam2, stronger effect = lower value 0.937 | locus YEL003W, strain gim4, stronger effect = lower value 0.982 | locus YEL037C, strain rad23, stronger effect = lower value 0.973 | locus YEL061C, strain CIN8 (second series), stronger effect = lower value 0.99 | locus YEL061C, strain CIN8, stronger effect = lower value 0.953 | locus YER015W, strain faa2, stronger effect = lower value 0.982 | locus YER016W, strain bim1, stronger effect = lower value 0.98 | locus YER110C, stronger effect = lower value 0.935 | locus YER111C, strain swi4, stronger effect = lower value 0.933 | locus YER155C, strain BEM2, stronger effect = lower value 0.959 | locus YFR010W, strain ubp6, stronger effect = lower value 0.983 | locus YGL078C, strain dbp3, stronger effect = lower value 0.933 | locus YGL086W, strain mad1, stronger effect = lower value 0.933 | locus YGL167C, strain pmr1, stronger effect = lower value 0.974 | locus YGL173C, strain kem1, stronger effect = lower value 0.96 | locus YGL227W, strain vid30, stronger effect = lower value 0.954 | locus YGL248W, strain PDE1, stronger effect = lower value 0.954 | locus YGL253W, strain hxk2, stronger effect = lower value 0.976 | locus YGR078C, strain PAC10, stronger effect = lower value 0.954 | locus YGR135W, strain pre9, stronger effect = lower value 0.947 | locus YGR229C, strain SMI1, stronger effect = lower value 0.954 | locus YGR252W, strain gcn5, stronger effect = lower value 1.12 | locus YHR013C, strain ard1, stronger effect = lower value 0.866 | locus YHR027C, strain rpn1, stronger effect = lower value 0.988 | locus YHR030C, strain SLT2, stronger effect = lower value 0.945 and 0.982 | locus YHR079C, strain IRE1 (second series), stronger effect = lower value 0.927 | locus YHR079C, strain IRE1, stronger effect = lower value 0.985 | locus YHR129C, strain ARP1, stronger effect = lower value 0.958 | locus YHR200W, strain rpn10, stronger effect = lower value 0.922 | locus YIL066C, strain RNR3, stronger effect = lower value 0.955 | locus YIL073C, strain SPO22, stronger effect = lower value 0.906 | locus YIR030C, strain dcg1, stronger effect = lower value 0.945 | locus YJL092W, strain hpr5, stronger effect = lower value 0.95 | locus YJL095W, strain BCK1 (second series), stronger effect = lower value 0.931 | locus YJL095W, strain BCK1, stronger effect = lower value 0.871 and 0.984 | locus YJL115W, strain asf1, stronger effect = lower value 1.01 | locus YJL134W, strain LCB3, stronger effect = lower value 0.955 | locus YJL154C, strain vps35, stronger effect = lower value 0.982 | locus YJL164C, strain tpk1, stronger effect = lower value 0.925 | locus YJL168C, strain set2, stronger effect = lower value 0.943 | locus YJL187C, strain SWE1 (second series), stronger effect = lower value 0.959 | locus YJR043C, strain POL32, stronger effect = lower value 0.965 | locus YJR066W, strain TOR1, stronger effect = lower value 0.939
active: locus YBR009C, strain hhf1, stronger effect = lower value 0.831 | locus YCL016C, strain dcc1, stronger effect = lower value 0.898 | locus YCL029C, strain bik1, stronger effect = lower value 0.906 | locus YCL061C, strain MRC1, stronger effect = lower value 0.894 | locus YDR137W, strain rgp1, stronger effect = lower value 0.606 | locus YDR159W, strain sac3, stronger effect = lower value 0.703 | locus YDR392W, strain spt3, stronger effect = lower value 0.295 | locus YER155C, strain BEM2 (second series), stronger effect = lower value 0.306 | locus YER167W, strain BCK2, stronger effect = lower value 0.84 | locus YGL240W, strain doc1, stronger effect = lower value 0.774 | locus YHR094C, strain hxt1, stronger effect = lower value 0.923 | locus YHR142W, strain chs7, stronger effect = lower value 0.805 | locus YIL125W, strain kgd1, stronger effect = lower value 0.906 | locus YJL129C, strain trk1, stronger effect = lower value 0.783 | locus YJL166W, strain qcr8, stronger effect = lower value 0.728
